# Bioassay records: PubChem BioAssay, National Center for Advancing Translational Sciences (NCATS)
# TbPYK inhibitor – inhibitors of Trypanosoma brucei pyruvate kinase; Potency, µM (doses to about 76.8 µM), inactives show top-dose activity, negative = inhibition, actives largely listed as inhibitors; TbPYK enzyme, Kinase-Glo Plus ATP luminescence, 45 min; Q57TT1; 410,000 tested, 0.12% active; further: nearly all actives have a fitted effect of over 50% in size
#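 Luminescence from Kinase-Glo Plus, added after a 45-minute room-temperature reaction, served as the end-point read-out. The enzyme and substrate were preincubated with compound before ADP (130 uM final) initiated turnover. Concentration-effect curves came from normalized qHTS data.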
# Giardia FBPA inh-1 – blocks Giardia fructose-bisphosphate aldolase activity | purified Giardia FBPA | 290,000 tested, 0.71% active | Potency, µM (titrated, usually from 59.6 µM), for inactives: at the highest dose activity, negative = inhibition, usual class: inhibitors; further: nearly all actives have a fitted effect of over 55% in size
#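 40 nM FBPA preincubated 10 min at RT with compound (up to 57.5 uM final), then substrate plus GAPDH/TPI/NAD/arsenate coupling and diaphorase/resazurin added. Fluorescence read after 20 min at RT, 525/598 nm.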
# LmPK inhibitor – LmPK (Leishmania mexicana) enzyme inhibition | 290,000 tested, 0.37% active | purified LmPK, Kinase-Glo ATP luminescence, 1 h | Potency, µM (series often up to 57.5 µM), inactives show at the highest dose activity change, negative = inhibition, most hits filed as inhibitors
# Target sequence (Q27686 whole entry, looked up): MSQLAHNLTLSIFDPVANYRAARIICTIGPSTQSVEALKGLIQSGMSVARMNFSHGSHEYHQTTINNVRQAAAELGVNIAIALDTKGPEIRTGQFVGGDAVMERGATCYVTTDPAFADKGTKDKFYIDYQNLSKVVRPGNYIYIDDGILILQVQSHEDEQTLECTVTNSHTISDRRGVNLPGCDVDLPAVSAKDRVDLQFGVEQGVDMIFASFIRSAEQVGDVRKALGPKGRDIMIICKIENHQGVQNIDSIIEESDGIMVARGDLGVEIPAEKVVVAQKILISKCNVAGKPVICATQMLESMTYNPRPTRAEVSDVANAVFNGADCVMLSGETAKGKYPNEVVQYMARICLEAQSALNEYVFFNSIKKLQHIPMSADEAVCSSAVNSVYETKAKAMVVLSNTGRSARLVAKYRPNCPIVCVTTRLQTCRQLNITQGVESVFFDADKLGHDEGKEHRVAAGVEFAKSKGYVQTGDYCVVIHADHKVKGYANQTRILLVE
#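 Pyruvate kinase activity monitored as ATP production (luciferase luminescence). Conditions: 0.1 nM enzyme, 0.5 mM PEP, 0.1 mM ADP, 1 h, RT; normalized against uninhibited and no-enzyme wells.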
# RE007 growth inh – less growth of the S. pombe RE007 Vpr strain. Potency, µM (titrated, usually from 92.2 µM), inactives show top-dose activity change, negative = less growth, usual class: inhibitors. 360,000 tested, 0.21% active. S. pombe RE007 Vpr strain, BacTiter-Glo ATP luminescence, 24 h. AID 651644; active means well fitted falling curve with a large enough effect; inconclusive means small, poorly fitted or top-dose-only effect; inactive means no such curve, though single readings can be large or run the other way; further: nearly all actives have a fitted effect of over 50% in size
#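 Fission yeast RE007 carrying one integrated HIV-1 vpr copy, seeded at OD 0.01 in PMG+AL medium with 23 nL pinned compound. Grown 24 h at 30 degrees; viability read by BacTiter-Glo luminescence after 5 min.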
# Giardia growth – inhibitors of Giardia lamblia growth; Potency, µM (doses to about 57.5 µM), for the others: top-dose activity change, negative = inhibition, most hits filed as inhibitors; shares compounds with Giardia FBPA inh-1; AID 2785; Giardia lamblia trophozoite growth inhibition; 1,500 tested, 5% active;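 further: trophozoites exposed to compound for 48 h at 37 °C; nearly all actives have a fitted effect of over 70% in size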
# Mammal cell tox – counter-screen for Giardia aldolase inhibitors: mammalian cell toxicity | shares compounds with Giardia FBPA inh-1 | mammalian cell viability counter-screen, qHTS | Potency, µM (series often up to 57.5 µM), for inactives: at the top dose viability change, negative = toxicity, most hits filed as inhibitors | 1,500 tested, 4% active | AID 2786;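 further: Chinese hamster ovary cells used as mammalian cytotoxicity surrogate; viability measured as cellular ATP by luminescence; compound exposure lasted 48 h before reading; nearly all actives have a fitted effect of over 60% in size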
# Giardia FBPA inh-2 – confirmation of Giardia fructose-bisphosphate aldolase inhibitors | shares compounds with Giardia FBPA inh-1 | 1,500 tested, 5% active | AID 2787 | purified Giardia aldolase enzyme activity, qHTS | Potency, µM (series often up to 57.5 µM), for the others: at the top dose activity change, negative = inhibition, hits mostly inhibitors; further: nearly all actives have a fitted effect of over 45% in size
# Rabbit FBPA inh – blocks rabbit muscle aldolase in Giardia aldolase selectivity test. 1,500 tested, 4% active. Potency, µM (top dose mostly 57.5 µM), inactives show top-dose activity, negative = inhibition, most hits filed as inhibitors. AID 2794. shares compounds with Giardia FBPA inh-1. Rabbit muscle FBPA enzyme inhibition, selectivity counter-screen; further: nearly all actives have a fitted effect of over 60% in size
# GAPDH counter – counter-screen for Giardia aldolase inhibitors: GAPDH coupling enzyme; 1,500 tested, 6% active; Potency, µM (series often up to 57.5 µM), without a hit: at the top dose activity change, negative = inhibition, usual class: inhibitors; shares compounds with Giardia FBPA inh-1; GAPDH coupling enzyme counterscreen, biochemical, qHTS; AID 2795; further: nearly all actives have a fitted effect of over 55% in size
# Active calls of the source: *; ? = inconclusive; · = not tested or not shown; [ ] = another dose, or the depositor's remark. This is a sample that favours compounds with a hit; in the whole collection about 0.95% have one here. Unless noted, the call rests on the fitted dose curve; in most records, active means well fitted curve in the direction sought with a large enough effect; inconclusive means small, poorly fitted or top-dose-only effect, or another doubt; inactive means no such curve, though single readings can be large; an effect the other way counts as inactive or inconclusive. On the % scale 0 is the no-effect control and ±100 the full control effect; potency means the concentration at half of the fitted maximal effect.
SMILES,TbPYK inhibitor,Giardia FBPA inh-1,LmPK inhibitor,RE007 growth inh,Giardia growth,Mammal cell tox,Giardia FBPA inh-2,Rabbit FBPA inh,GAPDH counter
CN(CCc1ccccn1)S(=O)(=O)c1ccccc1F,6%,18%,-5%,8%,·,·,·,·,·
C/C(Cn1nnc([N+](=O)[O-])n1)=N\NC(=O)c1ccc(C)cc1,3%,?,0%,-16%,·,·,·,·,·
Cc1ccc(C)c(N2CCN(CCN3CCCCC3)CC2)c1,23%,16µM*,-7%,1%,?,-1%,4%,6%,-14%
CCc1c2c(nc3cccc(SC)c13)COC2,·,-23%,·,·,·,·,·,·,·
O=[N+]([O-])c1ccc(N/N=C/c2cccc(O)c2O)c(S(=O)(=O)N2CCOCC2)c1,-3%,?,5%,10%,·,·,·,·,·
COc1cccc(C2CC(=O)N3CN(c4ccccc4F)CSC3=C2C#N)c1 (stereo unspecified),3.5µM*,3.2µM*,10%,-18%,-7%[10.4 µM],19%,-20%,-26%,-6%
CCN1CCN(CCCN(Cc2ccco2)C(=S)Nc2cc(Cl)ccc2C)CC1,-8%,16µM*,3%,-6%,?,-9%,-4%,7%,10%
CCOc1ccc2[nH]c(S(=O)(=O)CC)nc2c1Cl,3%,3.5µM*,-2%,4%,-18%[38.3 µM],1%,-11%,-3%,1%
COc1ccc(CN(C)S(=O)(=O)c2nnc(NC(=O)c3ccc(C)cc3)s2)cc1OC,2%,25µM*,-1%,21%,-14%,-5%,?,?,20µM*
CN1CCN(C(=S)c2ccc(N(C)C)cc2)CC1,?,16µM*,-8%,-4%,?,23%,-16%,?,?
O=C(NC(=S)N(CCO)Cc1ccccc1)c1cc(Br)ccc1Cl,2%,16µM*,3%,18%,12%[10.4 µM],4%,10%,11%,17%
COc1ccc2c(c1)C(=O)[C@H](OC(=O)NCc1ccco1)[C@@H](c1ccc(OC)c(Br)c1)O2,·,-1%,·,·,·,·,·,·,·
Cc1cc2c(c(=O)o1)C1O[C@](CCCCN3C(=O)c4ccccc4C3=O)(Cc3cc(C#N)ccc31)O2,·,3%[12.9 µM],-9%[11.5 µM],·,·,·,·,·,·
COc1ccc(-c2csc(N(CCCN(C)C)C(=O)c3ccccc3C)n2)cc1,9%,?,-1%,-27%,·,·,·,·,·
COc1cc(C(=O)NC(=S)Nc2nccs2)cc(OC)c1OC,-1%,14µM*,-2%,1%,?,-1%,-4%,13%,-6%
O=C(N/N=C/c1ccccn1)c1cc(-c2ccccc2)nc2ccccc12,-1%,14µM*,2%,12%,24%,?,10%,7%,-2%
COc1cc(NC(=S)NC(C)(C)C)c(OC)cc1Cl,9%,-5%,0%,-14%,·,·,·,·,·
COc1ccc(-n2c(C)cc(/C=N/Nc3nnc(C)n3N)c2C)cc1,0%,6.3µM*,0%,-2%,9%[10.4 µM],10%,20µM*,?,?
CCCOc1ccc(CNC(=O)Cn2cc3c(n2)-c2c(oc(C(=O)N4CCOCC4)c2C)CC3)cc1,-6%,·,·,·,·,·,·,·,·
CC(N)C(O)c1ccc(O)c(O)c1 (stereo unspecified),·,-28%,·,·,·,·,·,·,·
